Molecules are shown by their SMILES. The whole screen tested about 7,900 compounds, of which about 400 (5.1%) showed an effect of 50% or more. This excerpt belongs to a sample that is enriched for strong results.

The target of the test is Parkinson's disease protein 7 (PARK7/DJ1) (human, UniProt Q99497). Nature of the test: primary screen, percent inhibition; read as competition with a fluorescent probe by fluorescence polarization; higher = more effect of the substance. Particulars: 100 µM. The procedure, abridged: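 Fluorescence-polarization probe displacement (JYQ-107, 20 nM final, 2 h) after 2 h preincubation of PARK7 (0.2 μM final) with each fragment at 100 μM final. Read-out ex/em 480/520 nm; remaining activity derived from FP signal loss relative to reference controls.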
Parkinson's disease protein 7 (PARK7/DJ1), sequence (Q99497 whole entry, looked up, the tested form may be a part): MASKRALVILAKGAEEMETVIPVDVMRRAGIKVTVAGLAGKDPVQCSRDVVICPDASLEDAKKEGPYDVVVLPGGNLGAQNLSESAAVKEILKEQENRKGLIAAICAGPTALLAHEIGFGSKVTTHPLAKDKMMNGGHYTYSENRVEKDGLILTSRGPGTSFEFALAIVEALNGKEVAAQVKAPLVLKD
On to `COC(=O)c1cc([N+](=O)[O-])cc(B2OC(C)(C)C(C)(C)O2)c1C`, for which the Inhibition % was 12.9%.

`O=C(CCl)NCc1ccc(OC(F)(F)F)cc1`: the Inhibition % was 5.21%.

Regarding `CCCn1c(C)nnc1CN(C#N)c1cc(C)ccc1F`, the Inhibition % turned out to be 20.1%.

Take `O=C1NC(=O)C(CS)N1` (stereo not drawn): the Inhibition % amounted to 84.8%.

For the compound `O=C(CCl)c1ccc(F)c(C(=O)CCl)c1`, the Inhibition % is 100%.

In the case of `O=C(CCl)Nc1ccc2c(c1)C(=O)c1ccccc1C2=O`, the Inhibition % worked out at 2.08%.

Regarding `O=C(CCl)Nc1ccc2c(c1)NC(=O)CO2`, the Inhibition % amounted to 32.7%.

In the case of `O=C(CCl)Nc1ccc(N2CCCC2)cc1`, the Inhibition % stood at 7.34%.

As to `Cc1oc(C(=O)O)cc1C(=O)CCl`, the Inhibition % came out at 92.2%.

Regarding `C=CC(=O)Nc1ccc2c(c1)CCCC(=O)N2`, the Inhibition % is reported as 4.19%.

With `N#Cc1ncn(-c2ncc(C(F)(F)F)cc2Cl)n1`, the Inhibition % amounted to 6.83%.

As to `CC(C)C(=O)Nc1ccc(C(=O)CCl)cc1`, the Inhibition % came to 2.39%.

Regarding `O=C(CN1CCSC1=O)Nc1cn[nH]c1`, the Inhibition % was determined as 11.7%.

As to `C=CC(=O)N1CCC(N(C)C(=O)N(C)C)C1` (stereo not drawn), the Inhibition % was 28.7%.

`CCN(CC)S(=O)(=O)c1cccc(NC(=O)CCl)c1`: the Inhibition % came out at 22.5%.

For `CC(=O)Nc1cccc(NC(=O)CCl)c1`, the Inhibition % is reported as 19.2%.

With `CNC(=O)Oc1cccc(O)c1`, the Inhibition % stood at 37.6%.

Take `O=C(CCl)N1c2ccccc2NC(=O)C12CCCC2`: the Inhibition % amounted to 42.3%.

In the case of `Cc1conc1NS(=O)(=O)c1cccc(S(=O)(=O)F)c1`, the Inhibition % stood at 99%.

With `O=C(c1cccs1)N1CCCC(CS(=O)(=O)F)C1` (stereo not drawn), the Inhibition % is given as 90.1%.

In the case of `Cc1cc(C=C(C#N)C(=O)O)c(C)n1CC(C)C`, the Inhibition % was 8.48%.

Turning to `O=C(O)c1ccc(CS)c(F)c1`, the Inhibition % turned out to be 82.7%.

With `N#Cc1ccnc(C(F)(F)F)c1`, the Inhibition % is 14.9%.

For `O=C1CCC(CN2CCc3[nH]c4ccc(F)cc4c3C2)O1` (stereo not drawn), the Inhibition % was 21.1%.

As to `O=C1SCCN1CN1CCC(c2ccccc2)CC1`, the Inhibition % came out at 11.7%.

Regarding `CCC1CN(C(=O)CCl)CCO1` (stereo not drawn), the Inhibition % was 33.6%.

Consider `CCOc1cc(S(=O)(=O)n2ccc(C)n2)ccc1Cl`, for which the Inhibition % is 2.71%.

Turning to `Cc1ccn(S(=O)(=O)c2ccc(F)c(C)c2)n1`, the Inhibition % came to 6.8%.

`C=CC(=O)N1CCc2c(cccc2C(F)(F)F)C1`: the Inhibition % is reported as -3.37%.

For `Cn1ccc(C(=O)CCl)c1`, the Inhibition % was 49%.

On to `O=S(=O)(F)c1ccc(S(=O)(=O)NC2CCCC2O)cc1` (stereo not drawn), for which the Inhibition % is 16.5%.

Regarding `Sc1nc2ccccc2nc1S`, the Inhibition % is 8.25%.

For the compound `O=C1CCc2cc(C(=O)CCl)c(F)cc2N1`, the Inhibition % amounted to 1.18%.

As to `CNC(=O)c1ccc(NC(=O)CCl)cc1`, the Inhibition % amounted to 16.6%.

On to `COc1cccc(CS)c1`, for which the Inhibition % worked out at 15.4%.

In the case of `O=C(N1CCc2sccc2C1)n1ccnc1`, the Inhibition % is 15.4%.

For the compound `CCC1(CNS(=O)(=O)C=Cc2ccccc2)CCOCC1`, the Inhibition % was 6.07%.

Turning to `C=CC(=O)Nc1ccc(OCC)c(CO)c1`, the Inhibition % was determined as 4.38%.

With `CCc1nc(C#N)cc(NC2CSC2)n1`, the Inhibition % is on record as -3.02%.

On to `CCC1(C(=O)Nc2cccc(S(=O)(=O)F)c2)CCC1`, for which the Inhibition % is recorded as 93.8%.

Consider `CC(C)CC(=O)Nc1ccc(C(=O)CCl)cc1`, for which the Inhibition % is 3.15%.

With `Cc1ccc(CN2CCCN(C(=O)CCl)CC2)cc1.Cl`, the Inhibition % turned out to be 13%.

Consider `CC(C)(C)n1nccc1B1OC(C)(C)C(C)(C)O1`, for which the Inhibition % came out at 6.06%.

For the compound `c1ccc(OCC2CO2)cc1` (stereo not drawn), the Inhibition % amounted to 9.6%.

With `C=CC(=O)NCCc1cscn1`, the Inhibition % is recorded as 5.76%.

With `C=CC(=O)N1CCC(CS(C)(=O)=O)C1` (stereo not drawn), the Inhibition % is 4.28%.

As for `O=C(CCl)N1c2ccccc2Sc2ccc(Cl)cc21`, the Inhibition % is 6.3%.

On to `C=CC(=O)N1CCc2cc(F)ccc2C1`, for which the Inhibition % was found to be 10.6%.

Take `C=CC(=O)N1CCC(CC(=O)NC)CC1`: the Inhibition % amounted to 5.8%.

As for `N#CC(=Cc1cccc(Cl)c1Cl)C(N)=O`, the Inhibition % is listed as 8.01%.

Regarding `C=CC(=O)N1CCCC1c1cccc2c1OCCO2` (stereo not drawn), the Inhibition % was found to be 4.1%.

For the compound `O=C1OCCC1Sc1nnc(C2CCCCC2)o1` (stereo not drawn), the Inhibition % was determined as 66.7%.

For the compound `O=C(CCCl)Nc1cccc(F)c1`, the Inhibition % was found to be 5.31%.

With `Cc1ccnc(S)n1.Cl`, the Inhibition % is given as 5.09%.

Consider `O=S(=O)(F)c1ccc(S(=O)(=O)Nc2ccncc2)cc1`, for which the Inhibition % was 8.89%.

In the case of `C=CC(=O)N1CCN(CC(C)C)C(=O)C1`, the Inhibition % came to 0.18%.

For `Cc1nc(C(C)C)oc1Cn1ccnc1C#N`, the Inhibition % stood at 8.62%.

Take `CS(=O)(=O)C(C#N)=Cc1cnn(-c2ccccc2)c1`: the Inhibition % was found to be 10.2%.

`CCC(C)c1ccc(NC(=O)CCl)cc1` (stereo not drawn): the Inhibition % worked out at 99.1%.

As for `CCc1ccc(B2OC(C)(C)C(C)(C)O2)n1C(=O)OC(C)(C)C`, the Inhibition % came to 5.89%.

On to `O=C(N1CCc2[nH]c3ccc(F)cc3c2C1)n1ccnc1`, for which the Inhibition % is 36.3%.

With `Cl.O=C(CCl)N1CCN(Cc2cccs2)CC1`, the Inhibition % is reported as 3.64%.

Take `O=C(CCl)NC(=O)Nc1ccc(Br)cc1`: the Inhibition % was determined as 23.3%.

For `CC(CC(O)c1ccc(F)cc1)Nc1ccc(C#N)nc1` (stereo not drawn), the Inhibition % is recorded as 9.7%.

With `Cc1cccc(-n2cc(C(=O)CCl)nn2)c1`, the Inhibition % is given as 95.4%.

As for `Cc1cc(C=C(C#N)C(=O)N2CCC2)c(C)n1CC(C)C`, the Inhibition % is given as -2.1%.

Regarding `O=C(CCl)NCC1CCCO1` (stereo not drawn), the Inhibition % is reported as 5.15%.

Consider `O=C1NC(=O)C(CS(=O)(=O)F)N1` (stereo not drawn), for which the Inhibition % is on record as 69.7%.

Turning to `CC1=NOC(=O)C1CCC(=O)O` (stereo not drawn), the Inhibition % is recorded as 8.64%.

Turning to `CNC(=O)Oc1cccc(N)c1`, the Inhibition % came out at 20.5%.

In the case of `CC(Cl)Cc1cc2ccc(O)cc2oc1=O` (stereo not drawn), the Inhibition % is 12.3%.

For `OC1(C2CO2)CCCC1` (stereo not drawn), the Inhibition % came out at 3.59%.

For the compound `C=CC(=O)N1CC(C)OC2(CCOC(C)C2)C1` (stereo not drawn), the Inhibition % is recorded as 9.19%.

For `CC1(C(=O)Nc2cccc(S(=O)(=O)F)c2)CCCC1`, the Inhibition % is 97.7%.

As to `CC1CC1C(=O)N1CCC(S(=O)(=O)F)CC1` (stereo not drawn), the Inhibition % is recorded as 72.2%.

With `Cc1nc(C)c(C=C(C#N)C(=O)NC(C)C)o1`, the Inhibition % came out at 3.38%.

On to `O=C(CCl)N1CCC(c2ccccc2)=N1`, for which the Inhibition % turned out to be 90.5%.

Take `CCC(=O)N1CCCC1C1CCCN1C1CCOC1=O` (stereo not drawn): the Inhibition % turned out to be 8.79%.

Take `O=C(CCl)Nc1cccc(I)c1`: the Inhibition % is reported as 41%.

For `N#Cc1[nH]ccc2nccc1-2`, the Inhibition % was determined as 18.7%.

As to `CS(=O)(=O)c1ccc(C(=O)CCl)cc1`, the Inhibition % is on record as 87.3%.

`CC(c1cc2ccccc2o1)N(C)C(=O)CCl` (stereo not drawn): the Inhibition % is reported as 96.1%.

Consider `CCOc1cc(C)c(C)cc1S(=O)(=O)n1ccnc1C`, for which the Inhibition % was found to be 2.71%.

As to `O=C(CCl)Nc1ccc2c(c1)OCCO2`, the Inhibition % came out at 55%.

As for `O=C(CCl)N(Cc1ccco1)c1ccccc1`, the Inhibition % is recorded as 17.8%.

Turning to `COc1ccc(NS(=O)(=O)C=Cc2ccccc2)cc1`, the Inhibition % stood at 1.18%.

With `Cn1ncc(C(F)(F)F)c1B1OC(C)(C)C(C)(C)O1`, the Inhibition % turned out to be 8.08%.

Turning to `N#Cc1nc(N2CCOCC2)ccc1Cl`, the Inhibition % came out at 8.71%.

Regarding `CCN(CC)S(=O)(=O)c1ccc(NC(=O)CCl)cc1`, the Inhibition % was 90.5%.

In the case of `O=C1CC2(CCN(Cc3ccc(Cl)cc3Cl)CC2)N1`, the Inhibition % is -1.16%.

Take `O=C(CCl)Nc1ccc([N+](=O)[O-])cc1`: the Inhibition % is reported as 32.8%.

On to `Cc1cnccc1NS(=O)(=O)c1ccc(S(=O)(=O)F)cc1`, for which the Inhibition % came out at 18.9%.

For the compound `Clc1ccc(Cl)c(OCC2CO2)c1` (stereo not drawn), the Inhibition % turned out to be 5.37%.

For the compound `O=C1OCCC1Sc1nnc(-c2cccs2)o1` (stereo not drawn), the Inhibition % came out at 21.8%.

As for `O=C(CCl)NCCCN1CCCC1=O`, the Inhibition % is given as 3.35%.

`O=C(CCl)Nc1ccon1`: the Inhibition % came out at 14.8%.

In the case of `C=CC(=O)NCC1CCC2(CCC2)CO1` (stereo not drawn), the Inhibition % came out at 5.32%.

In the case of `Cc1ccc(S(=O)(=O)F)c2c1NCCC2`, the Inhibition % is 4.21%.

Take `O=C(CCl)Nc1cc(C(F)(F)F)ccc1Cl`: the Inhibition % is on record as 4.72%.

With `O=C(CCl)Nc1ccc(Cl)c(C(F)(F)F)c1`, the Inhibition % is listed as 26.2%.

As to `C=CC(=O)N1CC(C)OC(COC)C1` (stereo not drawn), the Inhibition % was 6.19%.

Take `O=C(CCl)N1c2ccccc2Sc2ccccc21`: the Inhibition % turned out to be 1.08%.

For the compound `O=S(=O)(F)c1cccc(Br)c1`, the Inhibition % is 16.4%.

Turning to `O=C1CCc2cc(C(=O)CCl)ccc2N1`, the Inhibition % is 52.8%.

In the case of `O=C(CCl)c1ccc(F)c(Cl)c1`, the Inhibition % is 99.2%.

Turning to `COc1ccc(C(=O)CCl)c(OC)c1`, the Inhibition % worked out at 41.1%.

On to `O=C(O)c1cccnc1S`, for which the Inhibition % is recorded as 5.3%.

Take `O=C(CCl)Nc1ncc([N+](=O)[O-])s1`: the Inhibition % came to 96.3%.

`O=C(CCl)Nc1ccccc1S(=O)(=O)C(F)F`: the Inhibition % is 6.1%.

In the case of `C=CC(=O)Nc1ccc2nc(C(F)(F)F)oc2c1`, the Inhibition % is reported as 20.1%.

As to `O=c1onc(-c2ccccn2)n1C1C=CCCC1` (stereo not drawn), the Inhibition % worked out at 5.08%.

Turning to `O=C(CCl)NNC(=O)c1cc2c(s1)CCCC2`, the Inhibition % was 4.38%.

For the compound `Cc1ccnc(NS(=O)(=O)c2ccc(S(=O)(=O)F)cc2)c1`, the Inhibition % came out at 16.1%.

For the compound `COC(=O)Cc1csc(NC(=O)CCl)n1`, the Inhibition % came out at 20.2%.

For the compound `O=C(CCl)Nc1ccc(F)cc1`, the Inhibition % is 25.3%.

`N#Cc1nc(-c2ccco2)oc1N1CCN(C(=O)CCl)CC1`: the Inhibition % was 51.4%.

`O=S(=O)(F)CCn1nnc(-c2ccccc2)n1`: the Inhibition % was 35.7%.

Consider `Fc1ccc(C2CO2)nc1` (stereo not drawn), for which the Inhibition % is listed as 4.53%.

On to `O=C(N1CCc2[nH]c3ccccc3c2C1)n1ccnc1`, for which the Inhibition % was 52.4%.

`CC(=O)Nc1ccc(OC(=O)N2CCCC2)cc1`: the Inhibition % is recorded as 8.48%.

With `N#Cc1ccc(C(=O)O)c(=O)[nH]1`, the Inhibition % was 83.7%.

Turning to `C=C(C)Cn1c(C#N)nc(C)c1C`, the Inhibition % amounted to 2.82%.

On to `Cc1cnc(S(=O)(=O)F)nc1`, for which the Inhibition % is 33.7%.
